# Experimental data reported in PubChem BioAssay.
# For part of these data: Measured potencies and affinities stand elsewhere. Calls of active or inactive are those of the source.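 How the source made its calls, unless noted: active means earlier screen potentiator hit that boosts the TRPC4 ion channel at some dose, with a dose response; inactive means no potentiation, no dose response, or not a prior hit.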
# Legend:
# [1] = test system: TRPC4 beta (transient receptor potential cation channel C4), mouse; experiment: activators of mouse TRPC4 channel, confirmation, cell-based, Fluo4 calcium, HEK293 TRPC4beta/mu-opioid, duplicates, 10 µM (AID 2426;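 active means fluorescence ratio normalized to control raised more than 50% in primary screen plus both repeat runs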;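 on activation: percent rise of integrated ratio over buffer wells lacking compound which define 0%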); settings: Fluo4 calcium fluorescence, at 10 µM; active compounds read high
# [2] = test system: transient receptor potential cation channel C4 beta (TRPC4), mouse; experiment: activators of mouse TRPC4 channel, confirmation, cell-based, second round, Fluo4, HEK293 TRPC4beta/mu-opioid, 1 µM (AID 2461;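 active means primary screen active and over 50% activation in each of two duplicate runs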); settings: Fluo4 calcium fluorescence, at 1 µM; active compounds read high
# [3] = test system: TRPC4 (transient receptor potential cation channel C4 beta), mouse; experiment: positive allosteric modulators of mouse TRPC4, confirmation, cell-based, second round, Fluo-4, HEK293 TRPC4beta/mu-opioid, 1 µM (AID 2554;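 active means primary screen hit whose fluorescence ratio, in both repeats, exceeds the weak agonist control mean by 3 SD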); settings: DAMGO EC20, Fluo-4 calcium flux, at 1 µM; active compounds read high
# [4] = test system: TRPC4 beta (transient receptor potential cation channel C4), mouse; experiment: positive allosteric modulators of mouse TRPC4, confirmation, cell-based, Fluo-4, HEK293 TRPC4beta/mu-opioid (AID 2555;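 active means primary screen hit whose calcium fluorescence ratio, in both repeats, exceeds the weak agonist control mean by 3 SD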); settings: DAMGO EC20, Fluo-4 calcium flux, at 10 µM; active compounds read high
# [5] = biological target: Short transient receptor potential channel 4 (Mus musculus) (UniProt Q9QUQ5); experiment: inhibitors of mouse TRPC4 channel, confirmation, cell-based, Fluo4, HEK293 TRPC4beta/mu-opioid (AID 2636;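 active means calcium signal cut by more than 3 SD below the full-agonist control yet still positive, in both repeats and the earlier primary screen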); settings: DAMGO, Fluo4 calcium flux, at 10 µM; active compounds read high
# Chain of Short transient receptor potential channel 4 (Mus musculus) (Q9QUQ5 whole entry, looked up): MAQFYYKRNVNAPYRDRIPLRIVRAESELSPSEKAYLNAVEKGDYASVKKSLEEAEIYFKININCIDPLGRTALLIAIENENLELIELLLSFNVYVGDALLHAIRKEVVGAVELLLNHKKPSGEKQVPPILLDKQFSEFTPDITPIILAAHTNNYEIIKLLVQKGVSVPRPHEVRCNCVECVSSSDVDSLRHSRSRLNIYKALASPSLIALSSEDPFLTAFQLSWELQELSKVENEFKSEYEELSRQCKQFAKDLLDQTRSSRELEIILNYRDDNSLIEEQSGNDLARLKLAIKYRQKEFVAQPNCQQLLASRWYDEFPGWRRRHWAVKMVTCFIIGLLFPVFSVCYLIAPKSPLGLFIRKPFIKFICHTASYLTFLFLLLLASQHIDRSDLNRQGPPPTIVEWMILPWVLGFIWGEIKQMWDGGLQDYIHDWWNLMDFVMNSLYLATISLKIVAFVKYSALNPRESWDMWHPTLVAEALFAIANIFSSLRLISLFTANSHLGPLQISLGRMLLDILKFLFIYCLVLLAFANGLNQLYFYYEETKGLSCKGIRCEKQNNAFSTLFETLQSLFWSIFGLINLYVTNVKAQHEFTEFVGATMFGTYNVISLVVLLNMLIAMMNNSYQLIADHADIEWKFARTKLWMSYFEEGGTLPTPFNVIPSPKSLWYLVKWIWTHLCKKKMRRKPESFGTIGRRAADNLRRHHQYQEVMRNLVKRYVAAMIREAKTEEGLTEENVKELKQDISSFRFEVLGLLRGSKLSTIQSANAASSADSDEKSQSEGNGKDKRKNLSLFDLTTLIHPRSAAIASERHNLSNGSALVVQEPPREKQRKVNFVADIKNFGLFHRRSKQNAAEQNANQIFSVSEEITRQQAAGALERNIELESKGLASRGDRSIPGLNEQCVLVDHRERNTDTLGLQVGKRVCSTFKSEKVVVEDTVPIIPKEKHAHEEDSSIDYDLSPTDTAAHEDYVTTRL
# [6] = biological target: Short transient receptor potential channel 4 (Mus musculus) (UniProt Q9QUQ5); experiment: inhibitors of mouse TRPC4 channel, confirmation, cell-based, second round, Fluo4, HEK293 TRPC4beta/mu-opioid, 1 µM (AID 2637;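 active means calcium signal ratio cut to more than 3 SD under the fully stimulated control mean yet still positive, in both repeats and the primary screen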); settings: Fluo4 calcium flux, DAMGO, at 1 µM; active compounds read high
# [7] = biological target: Short transient receptor potential channel 4 (Mus musculus) (UniProt Q9QUQ5); experiment: mouse TRPC4 channel activators, dose response, cell-based, HEK293 TRPC4/mu-opioid, Fluo-4 calcium (AID 434937;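 active means primary screen activator hit with a dose response curve and TRPC4 channel activation at any tested dose; inactive means no activation, no dose response, or not a primary hit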)
# [8] = biological target: Short transient receptor potential channel 4 (Mus musculus) (UniProt Q9QUQ5); experiment: TRPC4 positive allosteric modulators, dose response, cell-based, HEK293 TRPC4/mu-opioid, Fluo-4 calcium, EC20 DAMGO (AID 434941);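 further: calcium entry triggered by an EC20 dose of DAMGO at the co-expressed mu-opioid receptor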
# [9] = biological target: Short transient receptor potential channel 4 (Mus musculus) (UniProt Q9QUQ5); experiment: mouse TRPC4 channel inhibitors, dose response, cell-based, HEK293 TRPC4/mu-opioid, Fluo-4 calcium (AID 434942;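 active means primary screen inhibitor hit that blocks the TRPC4 channel at some tested dose, yielding a dose curve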)
# [10] = biological target: Short transient receptor potential channel 6 (Mus musculus) (UniProt Q61143); experiment: inhibition of mouse TRPC6 channel, confirmation, selectivity assay for TRPC4 inhibitor project, cell-based, HEK293, membrane potential dye, duplicate (AID 434948;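 active means active in primary screen and both duplicates, each dropping signal beyond three positive-control SD with fluorescence still positive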); settings: HEK293 TRPC6, membrane potential dye fluorescence, at 10 µM, stimulated with maximal-effect acetylcholine; active compounds read high
# Chain of Short transient receptor potential channel 6 (Mus musculus) (Q61143 whole entry, looked up): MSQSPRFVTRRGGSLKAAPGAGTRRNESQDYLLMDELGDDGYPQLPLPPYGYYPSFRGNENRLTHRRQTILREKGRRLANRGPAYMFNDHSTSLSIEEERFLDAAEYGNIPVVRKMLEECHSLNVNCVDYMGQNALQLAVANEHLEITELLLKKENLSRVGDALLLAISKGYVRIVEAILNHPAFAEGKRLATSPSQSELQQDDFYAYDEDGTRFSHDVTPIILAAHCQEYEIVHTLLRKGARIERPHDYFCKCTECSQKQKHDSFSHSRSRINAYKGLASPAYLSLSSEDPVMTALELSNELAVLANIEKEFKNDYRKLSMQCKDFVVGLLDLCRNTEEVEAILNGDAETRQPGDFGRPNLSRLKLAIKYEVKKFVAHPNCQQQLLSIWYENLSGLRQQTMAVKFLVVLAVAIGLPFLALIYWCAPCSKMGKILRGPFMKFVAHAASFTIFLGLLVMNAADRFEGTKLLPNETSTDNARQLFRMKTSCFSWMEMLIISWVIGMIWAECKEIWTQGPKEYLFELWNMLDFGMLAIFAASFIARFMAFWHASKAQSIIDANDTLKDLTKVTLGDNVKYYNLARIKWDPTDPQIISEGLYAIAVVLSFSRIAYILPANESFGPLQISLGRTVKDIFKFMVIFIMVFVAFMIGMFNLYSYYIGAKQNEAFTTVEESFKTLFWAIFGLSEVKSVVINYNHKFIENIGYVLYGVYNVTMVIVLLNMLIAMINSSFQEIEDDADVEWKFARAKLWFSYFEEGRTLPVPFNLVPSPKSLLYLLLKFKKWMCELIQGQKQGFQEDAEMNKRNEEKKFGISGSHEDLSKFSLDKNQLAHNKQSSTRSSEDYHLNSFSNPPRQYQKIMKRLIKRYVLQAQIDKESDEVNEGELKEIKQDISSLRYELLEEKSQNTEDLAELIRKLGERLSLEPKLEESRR
# [11] = biological target: Short transient receptor potential channel 6 (Mus musculus) (UniProt Q61143); experiment: activation of mouse TRPC6 channel, confirmation, selectivity assay for TRPC4 activator project, cell-based, HEK293, membrane potential dye, duplicate (AID 434950;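 active means membrane potential signal rise above negative control mean plus 3 SD in both duplicates, also active in the earlier TRPC4 screen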); settings: HEK293 TRPC6, membrane potential fluorescence, at 10 µM; active compounds read high
# [12] = biological target: Short transient receptor potential channel 6 (Mus musculus) (UniProt Q61143); experiment: TRPC6 potentiation by TRPC4 potentiator hits, confirmation, selectivity assay for TRPC4 potentiator project, HEK293 cells, membrane potential dye, duplicate (AID 434952;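 active means compound raising the membrane signal above positive-control mean plus 3 SD in both repeats, and a primary screen hit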); settings: HEK293 TRPC6, membrane potential dye fluorescence, at 10 µM, maximal acetylcholine added after compound; active compounds read high
# [13] = biological target: Short transient receptor potential channel 4 (Mus musculus) (UniProt Q9QUQ5); experiment: calcium flux activators in TRPC4/5HT1a cells, counter-screen for TRPC4 activator project, cell-based, second counter screen, HEK293 TRPC4/5HT1a, Fluo-4 (AID 434977;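 active means calcium signal rise above buffer-control mean plus 5 SD in both duplicates, and also a hit in the primary screen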;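 on activation: plate controls were assay buffer for no effect and maximal serotonin response for full effect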); settings: Fluo-4 calcium flux, at 10 µM; active compounds read high
# [14] = calcium flux inhibitors in TRPC4/5HT1a cells, confirmation, counter-screen for TRPC4 inhibitor project, cell-based, second counter screen, HEK293 TRPC4/5HT1a, Fluo-4 (AID 434978;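 active means primary screen active whose calcium signal fell more than 3 SD beyond the full-serotonin control mean in both duplicate plates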;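 further: serotonin given first at submaximal then at maximal dose after compound preincubation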); settings: Fluo-4 calcium flux, at 10 µM, serotonin added to trigger calcium flux; active compounds read high
# [15] = test system: TRPC4 (mouse), co-expressed with 5HT1a in HEK293; experiment: calcium flux potentiators in TRPC4/5HT1a cells, confirmation, counter-screen for TRPC4 potentiator project, cell-based, second counter screen, HEK293 TRPC4/5HT1a, Fluo-4 (AID 434979;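 active means signal rise over 3 SD above mean of control wells given weak agonist, in both repeats and first screen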); settings: Fluo-4 calcium flux, at 10 µM, serotonin added at its EC20 dose; active compounds read high
# [16] = calcium flux activation in mu-opioid HEK293 cells, confirmation, counter-screen for TRPC4 activator project, cell-based, HEK293 mu-opioid receptor line (AID 449723;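 active means hit in primary screen, with calcium signal over 5 SD above buffer well mean in both duplicates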;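 further: counter screen cells carry the mu-opioid receptor alone and lack TRPC4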); settings: Fluo-4 calcium fluorescence, at 10 µM; active compounds read high
# [17] = calcium flux enhancement in mu-opioid HEK293 cells, confirmation, counter-screen for TRPC4 allosteric potentiator project, cell-based, HEK293 mu-opioid receptor line (AID 449724;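 active means calcium signal rise more than 3 SD above the low-dose agonist control mean, in both duplicate plates and the primary screen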); settings: Fluo-4 calcium flux, at 10 µM, compound added before EC20 DAMGO stimulus; active compounds read high
structure (smiles),measurement,setting,value
COc1ccc(-c2cc(C(F)(F)F)nc(N3CCN(C)CC3)n2)cc1,outcome,[1],inactive
same,outcome,[2],inactive
same,outcome,[3],inactive
same,outcome,[4],inactive
same,outcome,[5],inactive
same,outcome,[6],inactive
same,outcome,[7],inactive
same,outcome,[8],inactive
same,outcome,[9],inactive
same,outcome,[10],inactive
same,outcome,[11],inactive
same,outcome,[12],inactive
same,outcome,[13],inactive
same,outcome,[14],inactive
same,potentiation,[15],14.5% (active)
same,outcome,[16],inactive
same,outcome,[17],inactive
Cc1ccc(C)c(N2CCN(CCCNC(=O)CCn3c(=O)c4cccn4c4cccnc43)CC2)c1,outcome,[1],inactive
same,outcome,[2],inactive
same,outcome,[3],inactive
same,outcome,[4],inactive
same,outcome,[5],inactive
same,outcome,[6],inactive
same,outcome,[7],inactive
same,outcome,[8],inactive
same,outcome,[9],inactive
same,outcome,[10],inactive
same,outcome,[11],inactive
same,outcome,[12],inactive
same,outcome,[13],inactive
same,outcome,[14],inactive
same,outcome,[15],inactive
same,outcome,[16],inactive
same,outcome,[17],inactive
CCOC(=O)c1c(C)n(-c2ccc(C)cc2)c2ccc(OCC(O)CNCC3CCCO3)cc12 (stereo not given),outcome,[1],inactive
same,outcome,[2],inactive
same,outcome,[3],inactive
same,outcome,[4],inactive
same,outcome,[5],inactive
same,outcome,[6],inactive
same,outcome,[7],inactive
same,outcome,[8],inactive
same,outcome,[9],inactive
same,outcome,[10],inactive
same,outcome,[11],inactive
same,outcome,[12],inactive
same,outcome,[13],inactive
same,outcome,[14],inactive
same,potentiation,[15],24.6% (active)
same,outcome,[16],inactive
same,outcome,[17],inactive
c1ccc(Nc2c3c(nc4ccccc24)CCC3)cc1,outcome,[1],inactive
same,outcome,[2],inactive
same,outcome,[3],inactive
same,outcome,[4],inactive
same,outcome,[5],inactive
same,outcome,[6],inactive
same,outcome,[7],inactive
same,outcome,[8],inactive
same,outcome,[9],inactive
same,outcome,[10],inactive
same,outcome,[11],inactive
same,outcome,[12],inactive
same,outcome,[13],inactive
same,outcome,[14],inactive
same,outcome,[15],inactive
same,outcome,[16],inactive
same,outcome,[17],inactive
CCOC(=O)c1c(NC(=O)COC(=O)CCOc2ccc(OCC)cc2)sc(C(=O)N(C)C)c1C,outcome,[1],inactive
same,outcome,[2],inactive
same,potentiation,[3],22% (active)
same,potentiation,[4],32% (active)
same,outcome,[5],inactive
same,outcome,[6],inactive
same,outcome,[7],inactive
same,outcome,[8],inactive
same,outcome,[9],inactive
same,outcome,[10],inactive
same,outcome,[11],inactive
same,outcome,[12],inactive
same,outcome,[13],inactive
same,outcome,[14],inactive
same,potentiation,[15],81.1% (active)
same,outcome,[16],inactive
same,outcome,[17],inactive
O=C1CC(NS(=O)(=O)c2cccs2)CN1c1ccccc1 (stereo not given),outcome,[1],inactive
same,outcome,[2],inactive
same,outcome,[3],inactive
same,potentiation,[4],14% (active)
same,outcome,[5],inactive
same,outcome,[6],inactive
same,outcome,[7],inactive
same,outcome,[8],inactive
same,outcome,[9],inactive
same,outcome,[10],inactive
same,outcome,[11],inactive
same,outcome,[12],inactive
same,outcome,[13],inactive
same,outcome,[14],inactive
same,potentiation,[15],29.8% (active)
same,outcome,[16],inactive
same,outcome,[17],inactive
CN(C)CCCCOc1cccc(Br)c1,outcome,[1],inactive
same,outcome,[2],inactive
same,outcome,[3],inactive
same,outcome,[4],inactive
same,outcome,[5],inactive
same,outcome,[6],inactive
same,outcome,[7],inactive
same,outcome,[8],inactive
same,outcome,[9],inactive
same,outcome,[10],inactive
same,outcome,[11],inactive
same,outcome,[12],inactive
same,outcome,[13],inactive
same,outcome,[14],inactive
same,potentiation,[15],20% (active)
same,outcome,[16],inactive
same,outcome,[17],inactive
COc1ccccc1C(=O)NNC1=C(C(=O)C(F)(F)F)CCC1,activation,[1],58% (active)
same,outcome,[2],inactive
same,outcome,[3],inactive
same,outcome,[4],inactive
same,outcome,[5],inactive
same,outcome,[6],inactive
same,outcome,[7],inactive
same,outcome,[8],inactive
same,outcome,[9],inactive
same,outcome,[10],inactive
same,outcome,[11],inactive
same,outcome,[12],inactive
same,activation,[13],11% (active)
same,outcome,[14],inactive
same,outcome,[15],inactive
same,outcome,[16],inactive
same,outcome,[17],inactive
CCOc1ccc(NS(=O)(=O)c2ccc(NC(=S)NC(=O)CC(C)C)cc2)cc1,outcome,[1],inactive
same,outcome,[2],inactive
same,outcome,[3],inactive
same,potentiation,[4],15% (active)
same,outcome,[5],inactive
same,outcome,[6],inactive
same,outcome,[7],inactive
same,outcome,[8],inactive
same,outcome,[9],inactive
same,outcome,[10],inactive
same,outcome,[11],inactive
same,outcome,[12],inactive
same,outcome,[13],inactive
same,outcome,[14],inactive
same,potentiation,[15],6.51% (active)
same,outcome,[16],inactive
same,outcome,[17],inactive
COc1ccc(CNC(=O)C(C)NCc2ccc(S(N)(=O)=O)cc2)cc1 (stereo not given),outcome,[1],inactive
same,outcome,[2],inactive
same,outcome,[3],inactive
same,outcome,[4],inactive
same,outcome,[5],inactive
same,outcome,[6],inactive
same,outcome,[7],inactive
same,outcome,[8],inactive
same,outcome,[9],inactive
same,outcome,[10],inactive
same,outcome,[11],inactive
same,outcome,[12],inactive
same,outcome,[13],inactive
same,outcome,[14],inactive
same,outcome,[15],inactive
same,outcome,[16],inactive
same,outcome,[17],inactive
COc1ccc(C(=O)OCCc2sc[n+](CC(=O)c3ccccc3)c2C)cc1,outcome,[1],inactive
same,outcome,[2],inactive
same,outcome,[3],inactive
same,outcome,[4],inactive
same,outcome,[5],inactive
same,outcome,[6],inactive
same,outcome,[7],inactive
same,outcome,[8],inactive
same,outcome,[9],inactive
same,inhibition,[10],43% (active)
same,outcome,[11],inactive
same,outcome,[12],inactive
same,outcome,[13],inactive
same,outcome,[14],inactive
same,outcome,[15],inactive
same,outcome,[16],inactive
same,outcome,[17],inactive
CC[n+]1c(/C=C/Nc2ccccc2)sc2ccccc21,outcome,[1],inactive
same,outcome,[2],inactive
same,outcome,[3],inactive
same,outcome,[4],inactive
same,outcome,[5],inactive
same,outcome,[6],inactive
same,outcome,[7],inactive
same,outcome,[8],inactive
same,outcome,[9],inactive
same,outcome,[10],inactive
same,outcome,[11],inactive
same,outcome,[12],inactive
same,outcome,[13],inactive
same,outcome,[14],inactive
same,outcome,[15],inactive
same,outcome,[16],inactive
same,outcome,[17],inactive
CN(C)C(CNc1ccc(C(N)=O)cc1[N+](=O)[O-])c1ccccc1 (stereo not given),outcome,[1],inactive
same,outcome,[2],inactive
same,outcome,[3],inactive
same,outcome,[4],inactive
same,outcome,[5],inactive
same,outcome,[6],inactive
same,outcome,[7],inactive
same,outcome,[8],inactive
same,outcome,[9],inactive
same,outcome,[10],inactive
same,outcome,[11],inactive
same,outcome,[12],inactive
same,outcome,[13],inactive
same,outcome,[14],inactive
same,outcome,[15],inactive
same,outcome,[16],inactive
same,outcome,[17],inactive
c1ccc(CN2CCN(c3nc4ccccc4s3)CC2)cc1,outcome,[1],inactive
same,outcome,[2],inactive
same,outcome,[3],inactive
same,potentiation,[4],9% (active)
same,outcome,[5],inactive
same,outcome,[6],inactive
same,outcome,[7],inactive
same,outcome,[8],inactive
same,outcome,[9],inactive
same,outcome,[10],inactive
same,outcome,[11],inactive
same,outcome,[12],inactive
same,outcome,[13],inactive
same,outcome,[14],inactive
same,potentiation,[15],14.8% (active)
same,outcome,[16],inactive
same,outcome,[17],inactive
CCN(CCO)Cc1csc2ccc(Br)cc12,outcome,[1],inactive
same,outcome,[2],inactive
same,potentiation,[3],12% (active)
same,outcome,[4],inactive
same,outcome,[5],inactive
same,outcome,[6],inactive
same,outcome,[7],inactive
same,outcome,[8],inactive
same,outcome,[9],inactive
same,outcome,[10],inactive
same,outcome,[11],inactive
same,outcome,[12],inactive
same,outcome,[13],inactive
same,outcome,[14],inactive
same,outcome,[15],inactive
same,outcome,[16],inactive
same,outcome,[17],inactive
